Compounds with a hit are over-represented: about 1.2% of the library has one in this group of screens.
gsp agonist – activates gsp, the McCune-Albright syndrome mutation | actives 0.13% (n = 340,000) | AID 624287 | Potency, µM (series often up to 76.9 µM), for inactives: top-dose activation (cAMP increase), usual class: activators | gsp mutant cells, cAMP HTRF, 30 min; active = well fitted activation curve with a large enough effect; inconclusive = small, poorly fitted or top-dose-only effect, or another doubt; inactive = no such curve, though single readings can be large or run the other way; cell line not stated here;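 also: phosphodiesterase inhibitor Ro 20-1724 added with compounds to block cAMP breakdown; potency is read from the fitted curve at half-maximal effect; nearly all actives have a fitted effect of over 60% in size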
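Cells stably selected in G418 were plated at 2000/well, grown 16-24 hr, then given compounds in DMSO with the PDE inhibitor […] (300 uM solution added) for 30 min at 37C; cAMP was read by HTRF.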
RXFP1 antagonist – antagonists of human relaxin receptor RXFP1. actives 0.59% (n = 350,000). Q9HBX9. activity change, negative = inhibition, % at 57.5 µM. HEK293-RXFP1, relaxin-stimulated cAMP HTRF, 30 min; active compounds read low;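 active = activity change of -60% or lower, but not beyond a set lower limit; inconclusive = change between -60% and -40%, or beyond the set limit; inactive = change above -40%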; also: % is scaled to controls: 0 for no effect and ±100 for the full control effect
Target sequence (Q9HBX9 whole entry, looked up): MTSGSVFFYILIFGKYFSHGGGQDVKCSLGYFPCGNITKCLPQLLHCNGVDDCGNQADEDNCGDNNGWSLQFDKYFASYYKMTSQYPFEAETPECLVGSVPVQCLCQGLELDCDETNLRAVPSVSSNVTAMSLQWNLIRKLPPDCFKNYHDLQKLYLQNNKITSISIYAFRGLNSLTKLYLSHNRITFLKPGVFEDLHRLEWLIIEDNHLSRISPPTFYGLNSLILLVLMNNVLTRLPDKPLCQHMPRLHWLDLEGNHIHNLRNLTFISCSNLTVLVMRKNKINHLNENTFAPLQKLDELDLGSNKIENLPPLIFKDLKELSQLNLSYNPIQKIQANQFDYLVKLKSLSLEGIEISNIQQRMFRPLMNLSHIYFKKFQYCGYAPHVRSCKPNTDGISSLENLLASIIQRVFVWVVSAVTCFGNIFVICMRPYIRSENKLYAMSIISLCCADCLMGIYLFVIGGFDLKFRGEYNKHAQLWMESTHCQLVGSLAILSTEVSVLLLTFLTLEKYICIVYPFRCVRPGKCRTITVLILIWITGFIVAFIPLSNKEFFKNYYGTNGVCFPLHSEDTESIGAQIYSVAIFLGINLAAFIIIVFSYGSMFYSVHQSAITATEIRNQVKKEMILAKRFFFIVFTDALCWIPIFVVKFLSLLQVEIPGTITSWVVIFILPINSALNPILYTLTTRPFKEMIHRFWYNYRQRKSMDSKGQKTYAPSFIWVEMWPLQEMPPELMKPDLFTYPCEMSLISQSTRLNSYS
Akt phos inh – blocks phosphorylation of Akt; actives 0.32% (n = 360,000); Neuro2A IGF-stimulated pAkt S473 HTRF, 20 min; active compounds read low; activity change, % for hits at 50 µM; in the data active = activity change below about -80%; inconclusive = mostly about -51% to -80%; also: % is scaled to controls: 0 for no effect and ±100 for the full control effect
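Single-point screen (50 µM final compound) in Neuro2A cells stimulated 20 min with 6 nM IGF at 37 deg C. After lysis, Ser473-phosphorylated Akt read by HTRF (ex 330 nm, em 615/665 nm) as the 665/615 ratio.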
RXFP1 ag – activates the human relaxin receptor RXFP1 | Potency, µM (top dose mostly 57.5 µM), for the others: at the highest dose activation, usual class: activators | actives 0.3% (n = 370,000) | AID 2676 | HEK293T-RXFP1 cAMP TR-FRET, 30 min; response scale: percent of porcine relaxin response, buffer zero | Q9HBX9; active = well fitted activation curve with a large enough effect; inconclusive = small, poorly fitted or top-dose-only effect; also: potency is read from the fitted curve at half-maximal effect; % is scaled to controls: 0 for no effect and ±100 for the full control effect; nearly all actives have a fitted effect of over 60% in size
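HEK293 cells stably expressing RXFP1, treated 30 min at 37C with compounds plus PDE4 inhibitor Ro 20174; cAMP measured by HTRF TR-FRET. Normalized to buffer and 29 nM porcine relaxin; EC50 by Hill fit.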
gsp antag – antagonizes gsp, the McCune-Albright syndrome mutation | gsp-mutant cells, cAMP HTRF, 30 min | Potency, µM (doses to about 76.9 µM), for the others: at the top dose activity change, negative = inhibition, most hits filed as inhibitors | actives 0.4% (n = 340,000) | AID 624288; calls by dose curve; cell line not stated here;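 also: intracellular cAMP measured with PDE inhibitor Ro 20-1724 present during compound exposure; potency is read from the fitted curve at half-maximal effect; % is scaled to controls: 0 for no effect and ±100 for the full control effect; nearly all actives have a fitted effect of over 65% in size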
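G418-selected cells were plated in DMEM/10% FBS for 16-24 h at 37C, then treated with compounds plus the PDE inhibitor […] (300 uM solution added) for 30 min at 37C. Intracellular cAMP was measured by HTRF after 30 min lysis at room temperature.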
An asterisk follows results filed as active; ! = repeats disagree; [ ] = remark or other dose.

What do the screens show for `COc1ccc(S(=O)(=O)N(C)C)cc1NC(=O)CSc1nncs1`?
gsp agonist: 44%[15.4 µM]; RXFP1 antagonist: 8; Akt phos inh: inactive; RXFP1 ag: 18µM*; gsp antag: 19%

How did CCCCn1c(=N)n(CCOc2ccc(C)cc2)c2ccccc21 do in these assays?
gsp agonist: -1%; RXFP1 antagonist: -75*; Akt phos inh: inactive; RXFP1 ag: 2%; gsp antag: 5%

What do the screens show for `C=CCn1c(=O)c2ccccc2n2c(Sc3nnnn3-c3ccccc3)nnc12`?
gsp agonist: 8%; RXFP1 antagonist: -21; Akt phos inh: -110%*; RXFP1 ag: 0%; gsp antag: -2%

Results for CSc1nc(-c2ccc(Cl)cc2)nn1S(=O)(=O)c1ccccc1 ?
gsp agonist: -25%; RXFP1 antagonist: 1; Akt phos inh: -115%*; RXFP1 ag: 1%; gsp antag: -11%[15.4 µM]

How did O=C(CCN1CCOCC1)c1ccc2c(c1)OCCO2 do in these assays?
gsp agonist: 7%; RXFP1 antagonist: -6; RXFP1 ag: 1%; gsp antag: -8%

Results for NS(=O)(=O)c1ccc(-c2ccc(/C=C3\C(=O)Nc4ccccc43)o2)cc1 ?
RXFP1 ag: 1%

Results for Cc1ccc(-c2onc(C)c2C)cc1S(=O)(=O)Nc1cccc(Cl)c1C ?
RXFP1 antagonist: -21; RXFP1 ag: 0%

How did Cc1ccc(C)c(NC(=O)C2CCCN(c3nc4ccccc4s3)C2)c1 (stereo unspecified) do in these assays?
RXFP1 antagonist: -8; RXFP1 ag: 1%

How did CCOc1ccc(-c2cc(C(=O)N3CCN(c4cccc(C(F)(F)F)c4)CC3)c3ccccc3n2)cc1 do in these assays?
RXFP1 antagonist: -13; RXFP1 ag: 2%

Results for COc1ccc(CC(=O)Nc2ccc(S(=O)(=O)Nc3onc(C)c3C)cc2)cc1OC ?
gsp agonist: -7%; RXFP1 antagonist: -113*; Akt phos inh: inactive; RXFP1 ag: 0%; gsp antag: 2%

How did O=[N+]([O-])c1cc(CN2CCOCC2)c2cccnc2c1O do in these assays?
gsp agonist: -3%[15.4 µM]; RXFP1 antagonist: -102*; Akt phos inh: inactive; RXFP1 ag: 0%; gsp antag: -20%

What do the screens show for `CCc1ccc2c(c1)NC(c1cccnc1)=NC(c1ccc(C(C)(C)C)cc1)=N2`?
RXFP1 antagonist: -11; RXFP1 ag: -2%

Results for Cc1ccc(NC2=NCC(=O)N2C2CCCC2)cc1C ?
gsp agonist: -30%[15.4 µM]; RXFP1 antagonist: -69*; Akt phos inh: inactive; RXFP1 ag: -2%; gsp antag: 3%

What do the screens show for `CNC(=O)C1CCC(=O)N1Cc1ccc(C)cc1` (stereo unspecified)?
gsp agonist: -4%; RXFP1 antagonist: -2; RXFP1 ag: -1%; gsp antag: 15%

How did COc1cnn(-c2ccc(Br)cc2)c(=O)c1SCc1ccccc1 do in these assays?
gsp agonist: -8%; Akt phos inh: inactive; RXFP1 ag: -7%; gsp antag: inconclusive

What do the screens show for `COc1ccc(N(Cc2ccccc2)C(=O)c2nc(S(C)(=O)=O)ncc2Cl)cc1`?
RXFP1 antagonist: inconclusive; RXFP1 ag: 0%

Results for Cc1ccc2c(c1)-c1onc(C(=O)N(C)c3cccc(C(F)(F)F)c3)c1CO2 ?
RXFP1 ag: 0%

How did COc1cc(Nc2ncc3c(n2)CCN(Cc2ccc(OC(C)C)c(OC)c2)C3)cc(OC)c1 do in these assays?
RXFP1 antagonist: -8; RXFP1 ag: -5%

What do the screens show for `CN1CCN(c2ccccc2NC(=O)c2ccc(-c3ccccc3)cc2)CC1`?
gsp agonist: 12%; RXFP1 antagonist: -15; Akt phos inh: inactive; RXFP1 ag: 0%; gsp antag: 50µM*

What do the screens show for `CCOC(=O)Nc1nc(C)c(C(=O)N(C)C)s1`?
gsp agonist: 36%; RXFP1 antagonist: 5; Akt phos inh: inactive; RXFP1 ag: 0%; gsp antag: 3%

What do the screens show for `Oc1ccc(C=NNC(=S)Nc2ccc(F)cc2)c(O)c1`?
gsp agonist: inconclusive; RXFP1 antagonist: -64*; Akt phos inh: inactive; gsp antag: -7%

How did O=S(=O)(Nc1cccc(-c2ccc(N3CCCCCC3)nn2)c1)c1ccc(C(F)(F)F)cc1 do in these assays?
gsp agonist: 0%; RXFP1 antagonist: -68*; Akt phos inh: inactive; RXFP1 ag: 1%; gsp antag: inconclusive

How did CSc1nc(N)nc(SCC(=O)C23CC4CC(CC(C4)C2)C3)c1C#N do in these assays?
gsp agonist: 30%; RXFP1 antagonist: -3; Akt phos inh: inactive; RXFP1 ag: 1%; gsp antag: inconclusive

What do the screens show for `O=C(O)CC/C(=C/c1cccc(NC(=O)c2ccccc2Cl)c1)c1nc2ccccc2s1`?
gsp agonist: 11%; RXFP1 antagonist: 8; Akt phos inh: inactive; gsp antag: inconclusive

How did CCOc1c(Cl)cc(CNc2ccc(S(N)(=O)=O)cc2)cc1OC do in these assays?
gsp agonist: 16%; RXFP1 antagonist: 15; Akt phos inh: inactive; RXFP1 ag: 2%; gsp antag: 9%

How did COc1ccc(N2CCN(c3csc4ccccc4c3=O)CC2)cc1 do in these assays?
RXFP1 antagonist: -18; RXFP1 ag: -2%

Results for O=C(O)CCNc1ccc(NCCC(=O)O)c2c1C(=O)c1ccccc1C2=O ?
gsp agonist: inconclusive; RXFP1 antagonist: -63*; Akt phos inh: inactive; RXFP1 ag: -115%; gsp antag: inconclusive

What do the screens show for `COC(=O)c1cc(=O)nc2sc3cc(OC)ccc3n12`?
gsp agonist: 17%; RXFP1 antagonist: 9; Akt phos inh: -114%*; RXFP1 ag: 5%; gsp antag: 9%

What do the screens show for `CCOc1ccccc1NC(=O)Nc1nnc(N2CCCC(C)C2)s1` (stereo unspecified)?
RXFP1 antagonist: -2; RXFP1 ag: -3%

What do the screens show for `COc1cc2nc(Nc3ccc(C)c(C)c3)nc(N)c2cc1OC`?
gsp agonist: -71%; RXFP1 antagonist: -110*!; Akt phos inh: inactive; RXFP1 ag: -1%; gsp antag: 16%

What do the screens show for `Cc1ncc(CO)c2c1Oc1nc(-c3ccccc3)nc(SCC(=O)N(C)c3ccccc3)c1C2`?
RXFP1 ag: 0%

Results for CCOC(=O)C(=Cc1ccc(Br)cc1)C(=O)OCC ?
gsp agonist: -9%; RXFP1 antagonist: -96*; Akt phos inh: inactive; RXFP1 ag: 5%; gsp antag: -3%

Results for O=S(=O)(c1ccc(-c2csc(=Nc3ccc(OC(F)(F)Cl)cc3)n2CCCO)cc1)N1CCCC1 ?
RXFP1 antagonist: -28; RXFP1 ag: 5%
